In PubChem BioAssay (NCATS):
Inconclusive results are not listed. Activity calls are given as the source filed them. Calls come from the whole dose curve; as a rule, active = well fitted curve in the direction sought with a large enough effect; inconclusive = small, poorly fitted or top-dose-only effect, or another doubt; inactive = no such curve, though single readings can be large; an effect the other way counts as inactive or inconclusive.

Legend:
[1] = Cellular Toxicity (caspase-3) Mesangial (AID 660); conditions: mesangial cells, normalized: DMSO 0%, 100 µM tamoxifen 100%; at 91.7 µM (top of the series);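 note: combined caspase 3 and 7 activity read by Caspase-Glo luminescence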
Method in brief: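 Mesangial cells, 1000/well, 5 h settle at 37 °C; compound 16 h, 37 °C; Caspase-Glo 3/7 reagent 20 min RT; luminescence. Norm.: DMSO = 0%, tamoxifen 100 uM = 100%. AC50, Hill fit.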

[2] = Cellular Toxicity (caspase-3) SK-N-SH (AID 661);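 note: 0% = DMSO basal and 100% = 10 µM staurosporine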
Method in brief: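 Human neuroblastoma SK-N-SH, 1500 cells/well, 5 hr pre-incubation, then compound 16 hr, 37 °C. Caspase-Glo 3/7 reagent, 1 hr RT, luminescence. Norm. to DMSO/10 uM staurosporine; Hill-fit AC50.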

[3] = Cellular Toxicity (caspase-3) H-4-II-E (AID 663); conditions: H-4-II-E rat hepatoma, scaled: DMSO 0%, 100 µM tamoxifen 100%; at 92.2 µM (top of the series)
Method in brief: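 Rat hepatoma H-4-II-E cells (1500/well) plated 5 hr, then exposed to compound titrations for 16 hr at 37 °C. Caspase-Glo 3/7 luminescence read after 20 min at RT; data normalized to DMSO and 100 uM tamoxifen, AC50 from Hill fits.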

[4] = Cellular Toxicity (caspase-3) Hek293 (AID 664); conditions: HEK293 caspase-3 activation, DMSO = 0%, 100 µM tamoxifen = 100%; at 92.2 µM (top of the series);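 note: cells exposed to compound for 16 h at 37 °C before readout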
Method in brief: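 Cells plated, 5 hr at 37 °C; compounds added; 16 hr at 37 °C; Caspase-Glo 3/7 reagent, 20 min RT; luminescence read. Activation expressed relative to DMSO and 100 uM tamoxifen, AC50 by Hill model.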

[5] = Cellular Toxicity (caspase-3) NIH 3T3 (AID 666);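 note: caspase signal read after 16 h compound exposure; 0% = DMSO basal and 100% = 100 µM tamoxifen stimulation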
Method in brief: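 Luminescence from aminoluciferin released by caspase-3/7 cleavage of a peptide substrate served as read-out. Mouse fibroblast NIH 3T3 cells were exposed to compounds over a concentration range for 16 hours, and AC50 values came from standard Hill modelling.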

[6] = Cellular Toxicity (caspase-3) Renal Proximal Tubule (AID 667); conditions: Potency: caspase-3 activation;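 note: cells exposed to compound for 16 hours at 37 °C before detection; 0% = DMSO basal and 100% = 10 µM staurosporine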
Method in brief: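 Freshly isolated primary rat kidney proximal tubule cells, 1000/well, treated 16 hr at 37 °C, then Caspase-Glo 3/7 luminescence after 1 hr. Normalized to DMSO and 10 uM staurosporine; AC50 from Hill fit.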

[7] = molecular target: Cytochrome P450 3A4 (Homo sapiens) (UniProt P08684); test: qHTS Assay for Inhibitors and Substrates of Cytochrome P450 3A4 (AID 884); note: % is set by controls: 0 for no effect and ±100 for the full control effect; nearly all actives have a fitted effect of over 50% in size
Chain of Cytochrome P450 3A4 (Homo sapiens) (P08684 whole entry, looked up): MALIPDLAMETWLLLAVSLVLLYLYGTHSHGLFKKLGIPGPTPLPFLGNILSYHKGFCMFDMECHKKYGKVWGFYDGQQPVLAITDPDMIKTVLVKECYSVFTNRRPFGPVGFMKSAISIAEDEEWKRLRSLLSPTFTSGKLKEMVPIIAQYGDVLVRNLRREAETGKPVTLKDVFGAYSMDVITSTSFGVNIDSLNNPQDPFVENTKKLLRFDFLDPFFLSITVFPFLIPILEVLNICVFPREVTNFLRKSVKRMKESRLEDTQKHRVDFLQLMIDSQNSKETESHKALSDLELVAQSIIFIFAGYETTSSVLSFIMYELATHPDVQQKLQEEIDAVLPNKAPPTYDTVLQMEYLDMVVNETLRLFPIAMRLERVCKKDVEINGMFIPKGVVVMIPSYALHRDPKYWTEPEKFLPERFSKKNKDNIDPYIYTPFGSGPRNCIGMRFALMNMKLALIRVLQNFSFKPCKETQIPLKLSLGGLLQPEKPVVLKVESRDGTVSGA
Method in brief: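 20 nM human CYP3A4 with 25 uM Luciferin-PPXE (at KM) in 200 mM KPO4, preincubated 10 min with compound; NADPH regeneration started a 60 min RT reaction. Luciferin detected by luminescence, normalized to 57 uM ketoconazole as full inhibition.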

[8] = Cell Viability - LYMP2-001 (AID 921);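 note: 0% = DMSO only and full inhibition = tetraoctylammonium bromide control wells; nearly all actives have a fitted effect of over 70% in size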
Method in brief: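 Human lymphoblastoid LYMP2-001 cells, 2500 per well, in complete medium, treated 24 h at 37 C. Viability from cellular ATP by CellTiter-Glo luminescence; AC50 from Hill-equation fits of qHTS concentration-response.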

[9] = MultiTox-Fluor Cytotoxicity Assay - LYMP1-001 - Dead Cells (AID 946)
Method in brief: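 In this qHTS, 15 uM tetraoctylammonium bromide defined 100% and DMSO defined basal activity. Lymphoblastoid cells (LYMP1-001, 2500 per well) received compound for 16 hr at 37 C before a fluorogenic dead-cell substrate readout at 485/520 nm.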

[10] = MultiTox-Fluor Cytotoxicity Assay - LYMP1-001 - Live Cells (AID 947);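 note: 0% = DMSO only and full inhibition = tetraoctylammonium bromide control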
[11] = Cell Viability - LYMP1-002 - Assay at 16 hr (AID 948);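 note: 0% = DMSO alone and full effect = 92 µM tetraoctylammonium bromide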
Method in brief: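 LYMP1-002 human lymphoblastoid cells, 2500/well, were treated with compounds for 16 hr at 37 C in complete medium. Viability was read as intracellular ATP by CellTiter-Glo luminescence, and AC50 was derived from a Hill fit to concentration-response data.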

[12] = MultiTox-Fluor Cytotoxicity Assay - LYMP1-002 - Live Cells (AID 955); note: % is set by controls: 0 for no effect and ±100 for the full control effect
Method in brief: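 Read-out is live-cell protease activity (cell-permeant GF-AFC substrate, fluorescence Ex/Em=405/510), where a decrease indicates acute toxicity. Human lymphoblastoid cells were treated 16 hours at 37 C in a concentration series, and AC50 values came from standard Hill modelling.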

[13] = MultiTox-Fluor Cytotoxicity Assay - LYMP1-002 - Dead Cells (AID 960); note: nearly all actives have a fitted effect of over 60% in size
Method in brief: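 LYMP1-002 cells 2500/well; 5 hr 37 C pre-incubation; compound 16 hr 37 C; MultiTox-Fluor reagent 60 min RT; dead-cell fluor Ex/Em 485/520. Norm. to DMSO (0%) vs 15 uM tetraoctylammonium bromide (100%); Hill AC50.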

[14] = MultiTox-Fluor Cytotoxicity Assay - LYMP1-003 - Dead Cells (AID 961); note: nearly all actives have a fitted effect of over 70% in size
Method in brief: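 Acute toxicity is scored as increased dead-cell protease activity in human lymphoblastoid LYMP1-003 cells after 16 h compound exposure in complete culture medium. Activity is normalized to DMSO basal and 15 uM tetraoctylammonium bromide as full response.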

[15] = MultiTox-Fluor Cytotoxicity Assay - LYMP1-003 - Live Cells (AID 962);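 note: 0% = DMSO only and full loss = 92 µM tetraoctylammonium bromide; cytotoxic hits lower the live-cell protease signal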
Method in brief: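 qHTS, 1536-well; 2500 cells/well LYMP1-003; 5 hr 37 C settle; cpd 16 hr 37 C; MultiTox-Fluor reagent 60 min RT; live-cell protease fluor. 405/510; Hill-fit AC50; tetraoctylammonium bromide pos. ctrl.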

[16] = Cell Viability - LYMP1-003 - Assay at 24 hr (AID 963);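 note: plate controls were DMSO only for no effect and tetraoctylammonium bromide positive control for full effect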
Method in brief: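 Cells seeded at 2500/well, 5 hr at 37 C; compounds added; 24 hr at 37 C; CellTiter-Glo added, 30 min room temperature; luminescence read. Decrease in ATP taken as cytotoxicity, AC50 from Hill modelling.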

[17] = Cell Viability - LYMP1-003 - Assay at 40 hr (AID 964); note: % is set by controls: 0 for no effect and ±100 for the full control effect; nearly all actives have a fitted effect of over 60% in size
Method in brief: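 Cells were seeded at 2500 per well and incubated 5 hr at 37 C. Compounds were added across a concentration series and left 40 hr at 37 C. CellTiter-Glo was added for 30 min at room temperature before luminescence reading.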

[18] = Cell Viability - LYMP2-003 (AID 965);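 note: cells exposed to compounds for 24 h before reading; 0% = DMSO only and full effect = 92 µM tetraoctylammonium bromide; nearly all actives have a fitted effect of over 50% in size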
Method in brief: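 Human lymphoblastoid LYMP2-003 cells, 2500/well, exposed to compounds for 24 h at 37 C in complete medium. Viability read as intracellular ATP by CellTiter-Glo luminescence; AC50 from Hill-equation fits of qHTS concentration-response data.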

[19] = Cellular Toxicity (caspase-3) N2a (AID 665);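 note: compound exposure lasted 16 h at 37 °C before readout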
Method in brief: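 N2a cells, 1500/well, 5 h settle at 37 °C; cpd 16 h, 37 °C; Caspase-Glo 3/7, 1 h RT; luminescence. Norm: DMSO = 0, 10 uM staurosporine = 100%. AC50, Hill fit.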

[20] = Cell Viability - LYMP2-004 (AID 966);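 note: plate controls were DMSO only for no effect and tetraoctylammonium bromide control for full effect; nearly all actives have a fitted effect of over 65% in size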
Method in brief: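 Cells seeded 2500/well, rested 5 hr at 37 C, dosed across a concentration series, incubated 24 hr at 37 C, then CellTiter-Glo added for 30 min at room temperature and luminescence read. Hill fitting gave AC50.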

Cc1ccccc1C#N
inactive: caspase-3 activation [1] 0.378% | outcome [2] | caspase-3 activation [3] 1.11% | caspase-3 activation [4] -1.44% | outcome [5] | Potency [6] | Potency [7] | Potency [8] | outcome [9] | outcome [10] | outcome [11] | outcome [12] | outcome [13] | Potency [14] | Potency [15] | Potency [16] | Potency [17] | Potency [18]

C=CCCCCCC
inactive: caspase-3 activation [1] 0.339% | outcome [2] | caspase-3 activation [3] 1.37% | caspase-3 activation [4] -0.874% | outcome [19] | Potency [6] | Potency [8] | outcome [9] | outcome [11] | outcome [12] | outcome [13] | Potency [14] | Potency [15] | Potency [16] | Potency [17] | Potency [18] | Potency [20]

CCN(CC)c1cccc(O)c1
inactive: caspase-3 activation [1] -0.898% | outcome [2] | caspase-3 activation [3] 2.1% | caspase-3 activation [4] 0.00739% | outcome [19] | Potency [6] | Potency [8] | outcome [9] | outcome [10] | outcome [11] | outcome [12] | outcome [13] | Potency [14] | Potency [15] | Potency [16] | Potency [17] | Potency [18] | Potency [20]

Nc1cc(Cl)c(N)c(Cl)c1
inactive: caspase-3 activation [1] -0.0656% | outcome [2] | caspase-3 activation [3] 1.21% | caspase-3 activation [4] -2.67% | outcome [19] | Potency [6] | Potency [8] | outcome [9] | outcome [10] | outcome [11] | outcome [12] | Potency [14] | Potency [15] | Potency [16] | Potency [17] | Potency [18] | Potency [20]

CCCCCCCCCCCCOCC1CO1 (centres undefined)
inactive: caspase-3 activation [1] 1.85% | outcome [2] | caspase-3 activation [3] 3.02% | caspase-3 activation [4] 2.47% | outcome [19] | Potency [6] | Potency [7] | Potency [8] | outcome [9] | outcome [10] | outcome [11] | outcome [12] | outcome [13] | Potency [14] | Potency [15] | Potency [16] | Potency [17] | Potency [18]

Nc1cccc2c(=O)[nH][nH]c(=O)c12
inactive: caspase-3 activation [1] -0.301% | outcome [2] | caspase-3 activation [3] 0.0355% | caspase-3 activation [4] -1.17% | outcome [19] | Potency [6] | Potency [8] | outcome [9] | outcome [11] | outcome [12] | outcome [13] | Potency [14] | Potency [15] | Potency [16] | Potency [17] | Potency [18] | Potency [20]

CC(C)c1ccccc1
inactive: caspase-3 activation [1] -1.25% | outcome [2] | caspase-3 activation [3] 0.504% | caspase-3 activation [4] -0.725% | outcome [19] | Potency [6] | Potency [7] | Potency [8] | outcome [9] | outcome [10] | outcome [11] | outcome [12] | outcome [13] | Potency [14] | Potency [15] | Potency [16] | Potency [17] | Potency [18] | Potency [20]

Cc1cc(C)cc(O)c1
inactive: caspase-3 activation [1] -0.0828% | outcome [2] | caspase-3 activation [3] -0.413% | caspase-3 activation [4] 0.338% | outcome [19] | Potency [6] | Potency [8] | outcome [9] | outcome [10] | outcome [11] | outcome [12] | outcome [13] | Potency [14] | Potency [15] | Potency [16] | Potency [17] | Potency [18] | Potency [20]

COc1ccc(N=[N+]([O-])c2ccc(OC)cc2)cc1
inactive: caspase-3 activation [1] -3.45% | outcome [2] | caspase-3 activation [3] -3.45% | caspase-3 activation [4] -8.4% | outcome [19] | Potency [6] | Potency [7] | Potency [8] | outcome [9] | outcome [11] | outcome [12] | Potency [14] | Potency [15] | Potency [16] | Potency [17] | Potency [18] | Potency [20]

CC(C)(c1cc(Br)c(OCC(Br)CBr)c(Br)c1)c1cc(Br)c(OCC(Br)CBr)c(Br)c1 (centres undefined)
inactive: caspase-3 activation [1] 0.758% | outcome [2] | caspase-3 activation [3] 1.29% | caspase-3 activation [4] 16.5% | outcome [19] | Potency [6] | Potency [7] | outcome [9] | outcome [10] | outcome [11] | outcome [12] | outcome [13] | Potency [14] | Potency [15] | Potency [16] | Potency [17] | Potency [18] | Potency [20]

CCCCCO
inactive: caspase-3 activation [1] 1.64% | outcome [2] | caspase-3 activation [3] -0.271% | caspase-3 activation [4] -0.0419% | outcome [19] | Potency [8] | outcome [9] | outcome [10] | outcome [11] | outcome [12] | outcome [13] | Potency [14] | Potency [15] | Potency [16] | Potency [17] | Potency [18] | Potency [20]

CC(C)(O)C(=O)O
inactive: caspase-3 activation [1] -0.246% | outcome [2] | caspase-3 activation [3] -0.178% | caspase-3 activation [4] 0.779% | outcome [19] | Potency [6] | Potency [7] | Potency [8] | outcome [9] | outcome [10] | outcome [11] | outcome [12] | outcome [13] | Potency [14] | Potency [15] | Potency [16] | Potency [17] | Potency [18] | Potency [20]

CCOC(=O)C(C)C(C)=O (centres undefined)
inactive: caspase-3 activation [1] 1.11% | outcome [2] | caspase-3 activation [3] 0.941% | caspase-3 activation [4] -0.825% | outcome [19] | Potency [6] | Potency [7] | Potency [8] | outcome [9] | outcome [11] | outcome [12] | outcome [13] | Potency [14] | Potency [15] | Potency [16] | Potency [17] | Potency [18] | Potency [20]

Fc1ccccc1
inactive: caspase-3 activation [1] -0.0832% | outcome [2] | caspase-3 activation [3] -0.374% | caspase-3 activation [4] -1.91% | outcome [19] | Potency [6] | Potency [8] | outcome [9] | outcome [10] | outcome [11] | outcome [12] | outcome [13] | Potency [14] | Potency [15] | Potency [16] | Potency [17] | Potency [18] | Potency [20]
